UHRF1 MBD2 ctr – blocks human UHRF1 binding to methylated DNA. hit rate 0.75% among 370,000. UHRF1 binding to methylated oligo, TR-FRET. AID 687016. Q96T88. inhibition, % at 4.4 µM; in the data active means inhibition above about 21%;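 further: UHRF1 SRA domain binding a hemimethylated CpG hairpin DNA probe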
Target sequence (Q96T88 whole entry, looked up, the tested form may be a part): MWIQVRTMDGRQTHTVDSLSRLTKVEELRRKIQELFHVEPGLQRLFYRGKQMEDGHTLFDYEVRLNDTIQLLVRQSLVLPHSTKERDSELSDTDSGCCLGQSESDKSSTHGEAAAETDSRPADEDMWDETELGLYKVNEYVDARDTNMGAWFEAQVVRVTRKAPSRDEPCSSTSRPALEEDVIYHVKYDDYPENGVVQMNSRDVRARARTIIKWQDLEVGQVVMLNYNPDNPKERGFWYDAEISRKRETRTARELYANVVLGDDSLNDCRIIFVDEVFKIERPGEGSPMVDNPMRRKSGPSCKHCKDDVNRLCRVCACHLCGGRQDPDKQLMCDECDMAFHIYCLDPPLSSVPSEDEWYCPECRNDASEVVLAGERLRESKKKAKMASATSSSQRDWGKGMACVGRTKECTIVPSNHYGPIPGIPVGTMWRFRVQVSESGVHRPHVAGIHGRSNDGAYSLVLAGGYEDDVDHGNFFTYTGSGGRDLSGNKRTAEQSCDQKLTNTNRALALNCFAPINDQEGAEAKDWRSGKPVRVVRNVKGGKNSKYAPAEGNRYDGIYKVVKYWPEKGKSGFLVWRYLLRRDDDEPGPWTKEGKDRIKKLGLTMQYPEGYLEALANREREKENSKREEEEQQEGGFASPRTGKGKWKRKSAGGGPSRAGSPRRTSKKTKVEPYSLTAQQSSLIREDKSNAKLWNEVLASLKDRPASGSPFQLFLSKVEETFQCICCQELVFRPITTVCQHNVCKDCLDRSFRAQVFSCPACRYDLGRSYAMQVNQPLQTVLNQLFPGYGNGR
PRMT1 inh – blocks human protein arginine methyltransferase 1 | Q99873 | recombinant PRMT1, activity-based probe fluorescence polarization | inhibition, % at 2.79 µM | hit rate 1.3% among 370,000 | AID 652257;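 active means inhibition above about 21% made by adding two undisclosed values, limit read from the data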
ABHD5 PLIN5 PPI – blocks binding of human ABHD5 to perilipin-5; Q00G26+Q8WTS1; Split G. princeps luciferase complementation, luminescence, 4 h; inhibition, % at 4 µM; hit rate 0.78% among 360,000; AID 602281;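 active means inhibition above the mean inhibition across every tested compound plus 3 SD, cut at about 22% in these data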
rCAG RNA binder – binds r(CAG) RNA repeats. r(CAG) RNA repeat, TO-PRO-1 dye displacement fluorescence. inhibition, % at 3 µM. hit rate 1.3% among 370,000;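 active means inhibition above the plate cutoff, the mean of all test compounds on that plate plus 3 SD, cut at about 35% in these data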;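 further: higher means more dye released from RNA so lower well fluorescence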
LEDGF integ inh – blocks HIV-1 LEDGF/p75-dependent DNA integration; TR-FRET IN-LEDGF/p75 DNA integration, Eu/Cy5; inhibition, % at 3.7 µM; hit rate 0.64% among 370,000;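 active means inhibition above the screen-wide mean plus 3 SD, cut at about 13% in these data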;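 further: signal is the Cy5 over europium emission ratio at 671 and 618 nm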
MBD2 DNA inh – inhibitors of human MBD2 binding to methylated oligonucleotide; hit rate 0.31% among 370,000; Q9UBB5; inhibition, % at 4.4 µM; TR-FRET; in the data active means inhibition above about 13%
Of the large screens only hits and unclear results are named; the others gave an inactive call. Shown are actives, neighbours in structure and some others; about 4.1% of the full set was active somewhere.

O=C(c1ccccc1)N1CCC(=O)N1c1ccccc1	UHRF1 MBD2 ctr 37
COc1ccccc1NC(=O)c1sc2nc(-c3ccco3)ccc2c1N	none (no result: UHRF1 MBD2 ctr, PRMT1 inh, rCAG RNA binder, LEDGF integ inh, MBD2 DNA inh)
OC(CC#CCN1CCCC1)(c1ccccc1)c1ccccc1	UHRF1 MBD2 ctr 22
CCO[C@H]1OC(C(=O)N2CCN(Cc3ccc4c(c3)OCO4)CC2)=C[C@@H](c2cn(C(C)=O)c3ccccc23)[C@@H]1CCCO	none
Cc1cc(C)c2nc3sc(=Cc4ccc(-c5ccccc5C(=O)O)o4)c(=O)n3c2c1	UHRF1 MBD2 ctr 24
COCCNC(=O)c1c(N)[nH]c(C(=O)c2ccc(Br)cc2)c1-c1c(OC)ccc2ccccc12	none (no result: ABHD5 PLIN5 PPI, rCAG RNA binder)
O=C1N2Cc3ccccc3C2CS(=O)(=O)N1C1CCCC1 (configuration not stated)	none (no result: ABHD5 PLIN5 PPI)
COc1cccc2sc(Nc3nc(-c4cc5ccccc5oc4=O)cs3)nc12	none
Cc1cccc(CSC(Nc2ccc(F)cc2)=C(C#N)C#N)c1	rCAG RNA binder 40
CN1CCOc2ccc(S(=O)(=O)NCCc3ccc(Cl)cc3)cc21	UHRF1 MBD2 ctr 30
Cc1cc(=O)[nH]c(SCC(=O)Nc2ccc(N3CCCCC3)cc2)n1	none
CCOC(=O)C1Nc2ccc(C(F)(F)F)cc2C2c3ccccc3CC12 (configuration not stated)	none
O=C(O)CCCCCCCCCCCc1ccccc1	rCAG RNA binder 36
CC(C)CN(CC(C)C)C(=O)CSc1nc2cccnc2n1C	none (no result: ABHD5 PLIN5 PPI)
CCc1cc(C(=O)N/N=C/c2ccc(O)cc2)c2ccccc2n1	ABHD5 PLIN5 PPI 23
O=C(CC1C(=O)NCCN1C(=O)Nc1ccccc1)Nc1cccc(Cl)c1 (configuration not stated)	UHRF1 MBD2 ctr 33
COc1ccccc1NC(=O)N1CCN(C)CC1	UHRF1 MBD2 ctr 34
COC(=O)[C@]12CCCCC=C1N(Cc1ccc(OC)cc1)C(=O)[C@@H]2CC(=O)NCCCCc1ccccc1	none (no result: ABHD5 PLIN5 PPI)
CCCc1nc2ccc(C(=O)OC)cn2c1Cc1ccccc1C(F)(F)F	UHRF1 MBD2 ctr 25
Cc1ccc(/C=C/C(=O)NCc2ccccn2)o1	PRMT1 inh 21
COc1ccc(N(C(=O)c2snc(C(N)=O)c2N)C(C(=O)NC2CCCC2)c2cccs2)cc1OC (configuration not stated)	none
O=C1CC(N2CCN(Cc3ccccc3)CC2)C(=O)N1c1ccccc1 (configuration not stated)	none
O=C(Nc1nc2ncccn2c1-c1ccccc1)c1ccccc1	none (no result: ABHD5 PLIN5 PPI)
O=C(Cn1cnc2sc3c(c2c1=O)CCCC3)NCC(=O)Nc1c(F)cccc1F	UHRF1 MBD2 ctr 22
COC(=O)[C@@]1(C)[C@H]2C(=O)N(C)C(=O)[C@H]2[C@H]2CN=C(SCc3ccccc3)N21	none
Cn1nc(-c2ccccc2)cc1NC(=O)Nc1ccc(C(C)(C)C)cc1	UHRF1 MBD2 ctr 29
Cc1c(N2C(=O)/C(=C\c3ccc(N(C)C)cc3)N(C)C2=S)c(=O)n(-c2ccccc2)n1C	ABHD5 PLIN5 PPI 22
CCOC(=O)CCSCC(=O)Nc1nnc(C)s1	none
CCc1cc(Cn2nc(-c3ccccc3)cc2C(=O)O)on1	UHRF1 MBD2 ctr 79.6
CC1(C)CC(=O)C(CSC(=O)c2ccccc2)C(=O)C1	PRMT1 inh 24.1
O=C(CCSc1ccccc1)Nc1ccccc1Br	UHRF1 MBD2 ctr 25.5
Cn1nnc2sc3c(c2c1=O)CCCC3	PRMT1 inh 22
O=C(COc1ccc2ccccc2c1)Nc1cccc(C(=O)Nc2ccccc2C(=O)O)c1	rCAG RNA binder 83
C[C@]12CC[C@@H]3c4cc(O)c(O)cc4CC[C@H]3[C@@H]1CC[C@@H]2O	PRMT1 inh 33
C[C@H](NC(=O)[C@@H]1Cc2ccccc2CN1C(=O)OC(C)(C)C)C(=O)NCc1ccco1	ABHD5 PLIN5 PPI 22
CC(C)C[C@H]1COc2cccc(N3CCOCC3)c2S(=O)(=O)N1	none (no result: ABHD5 PLIN5 PPI)
COCc1cc(CN2CCCC(C(=O)Nc3ccc(-c4ccco4)cc3)C2)ccc1OC (configuration not stated)	ABHD5 PLIN5 PPI 31.7
NS(=O)(=O)c1ccc(N/N=C/c2ccc[nH]2)c([N+](=O)[O-])c1	none
COc1ccc(Cn2cc(CN3[C@@H](c4ccccc4)COc4cc(Br)ccc4S3(=O)=O)nn2)cc1	none (no result: ABHD5 PLIN5 PPI)
O=c1[nH]c(C2CCN(S(=O)(=O)c3ccc(S(=O)(=O)NC4CC4)cc3)CC2)nc2c1nnn2Cc1ccccc1	none
Cc1ccc(NC(=O)C2CCCC2)cc1Cl	none
CN1CCN(C2CN(Cc3cn(Cc4ccc(F)cc4)nn3)S(=O)(=O)C2)CC1 (configuration not stated)	UHRF1 MBD2 ctr 21
CCCCN1C(=O)/C(=C2\SC(N3CCCCC3)=NC2=O)c2ccccc21	none
CN1C(=O)/C(=C/c2ccccc2OCc2ccc(C(=O)O)cc2)NC1=S	none
COC1=C(Br)C(=O)c2nc(C)ccc2C1=O	UHRF1 MBD2 ctr 39, PRMT1 inh 28, LEDGF integ inh 65
O=C(O)c1cc(NC(=O)c2ccc(Br)cc2)cc(NC(=O)c2ccc(Br)cc2)c1	rCAG RNA binder 80
COc1ccc2[nH]c3nc(SC(C)C)nnc3c2c1	UHRF1 MBD2 ctr 54
COc1ccc(CNS(=O)(=O)CC2NCc3cc(OC)ccc32)cc1 (configuration not stated)	none (no result: ABHD5 PLIN5 PPI)
CNC(=S)Nc1cc(OC)c(NC(=O)c2ccco2)cc1OC	UHRF1 MBD2 ctr 43
CC(=O)OCCCN1CCC2(CCCCC2)C1=O	none (no result: ABHD5 PLIN5 PPI)
O=C(CSc1nnc(-c2cccnc2)n1-c1ccccc1)Nc1ccc2c(c1)OCCO2	none (no result: ABHD5 PLIN5 PPI)
COC(=O)[C@]1(Sc2ccc(C)cc2)CC(=O)N[C@@H]1c1ccco1	PRMT1 inh 21.3
COC(=O)c1ccc2nc(-c3ccc(F)cc3)c(Cc3ccccc3OC)n2c1	none
O=C1CCC(NC(=O)Cc2ccccc2)C(=O)N1 (configuration not stated)	none (no result: ABHD5 PLIN5 PPI)
COc1ccc(NC(=O)c2cc3ccccn3n2)cc1	UHRF1 MBD2 ctr 30
CCC(C)[C@H](NC(=O)OC(C)(C)C)C(=O)N[C@@H](Cc1ccccc1)C(=O)OC (some centres not stated)	none (no result: ABHD5 PLIN5 PPI)
CC1CCCCC1n1c(-c2cccnc2)n[nH]c1=S (configuration not stated)	UHRF1 MBD2 ctr 72
N=c1c(S(=O)(=O)c2ccc(Br)cc2)cc2c(=O)n3ccccc3nc2n1Cc1ccco1	ABHD5 PLIN5 PPI 34
O=C(OCC(=O)N1CCN(C(=O)c2ccco2)CC1)c1cc(-c2ccco2)nc2ccccc12	ABHD5 PLIN5 PPI 23.9 (no result: UHRF1 MBD2 ctr, PRMT1 inh, rCAG RNA binder, LEDGF integ inh, MBD2 DNA inh)
CCOc1ccc(N2C(=O)CC(Sc3ccccc3C(=O)O)C2=O)c([N+](=O)[O-])c1 (configuration not stated)	PRMT1 inh 68
CCOc1ccc(N(CC(=O)Nc2c(C)n(C)n(-c3ccccc3)c2=O)S(=O)(=O)c2cccs2)cc1	none (no result: ABHD5 PLIN5 PPI)
O=C(c1ccc(F)cc1)C1CCN(CCCn2c(=O)[nH]c3ccccc32)CC1	none (no result: ABHD5 PLIN5 PPI)

Bioassay records as filed in PubChem.
